Compounds without any hit were thinned out: in the full panel of roughly 83,000, 20% have a hit.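 Each cell line was grown in a 96-well plate and treated with one concentration of compound for 48 hours. Values below 10 were considered active.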 Values without a mark were called inactive. Active and inactive are the calls of the source.
tested on: HOP-92 NSCLC; experiment: NCI-60 one-dose screen, 48 h (100 = growth as untreated, 0 = no growth, -100 = all killed); settings: 10 µM unless noted

Structure (SMILES)	growth
CC(=O)O[C@H]1CCC2(C)C(=CCC3C2CCC2(C)/C(=N/OC(=O)c4ccc(N(CCCl)CCCl)cc4)CCC32)C1 (stereo partly specified)	76.1%
O=[N+]([O-])c1cc([N+](=O)[O-])c(Cl)c(Cl)c1Cl	2.39% (active)
COc1ccc2c(c1)NC1=C(C(=O)OC1)C2c1cc(OC)c(OC)c(OC)c1 (stereo unspecified)	5.87% (active)
C[C@]12CCc3sc(-c4ccc(Cl)cc4)nc3C1=CC[C@@H]1[C@@H]2CC[C@]2(C)C(=O)CC[C@@H]12	98.6%
C=CCC1(CC)C(=O)NC(=S)NC1=O	80.6%
NC(Cc1ccc2c(c1)OCO2)c1ccc2c(c1)OCO2 (stereo unspecified)	63.1%
Nc1c(Br)cc([N+](=O)[O-])cc1[N+](=O)[O-]	120%
Nc1c(Br)cc2c3c(cccc13)-c1ccccc1-2	25%
c1ccc(-c2ccc3ccccc3[o+]2)cc1	83.2%
CSc1ccccc1NP1(=O)OCC(C)([N+](=O)[O-])CO1 (stereo unspecified)	89.4%
CCCC(C)(C)c1ccc2c(c1)OC(C)(C)[C@@H]1CC=C(C)C[C@@H]21	100%
CC1(CF)NC(=O)NC1=O (stereo unspecified)	84.4%

tested on: NCI-H522 lung; experiment: as above; settings: 10 µM unless noted

Structure (SMILES)	growth
Fc1ccc(C2=NN(c3ccccc3)C(c3sc(N(CCCl)CCCl)nc3Cl)C2)cc1 (stereo unspecified)	64.2%
CC[C@H](C)[C@H](NC(=O)Nc1ccccc1)C(=O)N(C)[C@H](C[C@@H](OC(C)=O)c1nc(C(=O)N[C@@H](Cc2ccccc2)C[C@H](C)C(=O)OC)cs1)C(C)C	-44.6% (active)
c1ccc(CCN2CCCCC2Cc2ccccc2)cc1 (stereo unspecified)	83.5%
CC(=O)O[C@H]1CCC2(C)C(=CCC3C2CCC2(C)/C(=N/OC(=O)c4ccc(N(CCCl)CCCl)cc4)CCC32)C1 (stereo partly specified)	27.6%
O=C(N/N=C/c1ccc(N(CCCl)CCCl)cc1)c1cc(=O)[nH]c(=O)[nH]1	96.7%
O=[As]c1ccc(C(=O)c2ccc(Oc3ccccc3)cc2)cc1 (stereo unspecified)	-95.4% (active)
O=[N+]([O-])c1cc([N+](=O)[O-])c(Cl)c(Cl)c1Cl	-86.5% (active)
COc1ccc2c(c1)NC1=C(C(=O)OC1)C2c1cc(OC)c(OC)c(OC)c1 (stereo unspecified)	-26.2% (active)
C=CCc1ccc(OC(=O)Cc2ccccc2)c(OC)c1	90.4%
CC(C)(O)/C=C/C(=O)[C@](C)(O)[C@H]1[C@H](O)C[C@@]2(C)[C@@H]3CC=C4[C@@H](C=C(O)C(=O)C4(C)C)[C@]3(C)C(=O)C[C@]12C	-74.7% (active)
C=CCC1(CC)C(=O)NC(=S)NC1=O	93.5%
NC(Cc1ccc2c(c1)OCO2)c1ccc2c(c1)OCO2 (stereo unspecified)	97.2%
O=C(CF)N(O)c1ccc(/C=C/c2ccccc2)cc1	60.6%
COc1ccc(/C=C(/C(=O)N2CCCC2)c2cc(OC)c(OC)c(OC)c2)cc1N	3.14% (active)
Nc1c(Br)cc([N+](=O)[O-])cc1[N+](=O)[O-]	105%
CCCCNCCc1ccccn1	86.9%
CNC(=O)Oc1cccc(OC)c1	96.5%
C=C=[CH][Sn]([c]1ccccc1)([c]1ccccc1)[c]1ccccc1	-69.4% (active)
NC(=O)SCC(=O)Nc1ccc([As](=O)(O)O)cc1	-9.01% (active)
C[C@]12CC[C@H]3[C@@H](C[C@@H]4N=C(c5ccc(O)cc5)S[C@@]45C[C@H](O)CC[C@]35C)[C@@H]1CC[C@@H]2O	41.2%
COc1cc2c(cc1OC)CN(C)C(C)C2 (stereo unspecified)	82.3%
CC(C)C1c2ccc(O)cc2Oc2nc(N)c(C#N)c(N)c21 (stereo unspecified)	86.4%
c1ccc2nc(OCCN3CC3)ccc2c1	47.1%
c1ccc(-c2ccc3ccccc3[o+]2)cc1	81.2%
CSc1ccccc1NP1(=O)OCC(C)([N+](=O)[O-])CO1 (stereo unspecified)	103%
CC1COC(=O)C1 (stereo unspecified)	99.4%
COc1ccc(/C=C\c2cc(OC)c(OC)c(OC)c2)cc1N/C=C\C(=O)c1c[nH]c2ccccc12	-9.96% (active)
CCCC(C)(C)c1ccc2c(c1)OC(C)(C)[C@@H]1CC=C(C)C[C@@H]21	93.2%
CC1(CF)NC(=O)NC1=O (stereo unspecified)	122%
